Inconclusive results are not listed. A structure can be active in one record and inactive in another. Activity calls are given as the source filed them. How the source made its calls, unless noted: active means hit-call score of the fitted dose curve at least 0.9, where 1 is the maximum; inactive means score below 0.9.

For assay [1], the target named is human Vitamin D Receptor (VDR), VDR (gene 7421) (UniProt P11473). As to the kind of experiment: ATG_VDR_TRANS: Attagene TRANS-FACTORIAL HepG2 Assay for human Vitamin D Receptor (VDR) (AID 2283022; active means hit-call score of the fitted dose curve at least 0.9, where 1 is the maximum). In a few lines:
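Fluorescence of labelled reporter cDNA fragments, resolved by capillary electrophoresis, gives mRNA induction after 24 h treatment of HepG2 cells carrying transfected Gal4-fusion reporter units. Activity is fitted in the positive direction with DMSO as baseline.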

Read-out in assay [2]: E-selectin (Homo sapiens) (UniProt P16581)
Description: BSK_3C_Eselectin: BioMAP Diversity Plus: 3C Assay for Eselectin Biomarker Activity (AID 2283015).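 On outcome: cell surface E-selectin protein quantified by ELISA 24 h after dosing.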 To be noted: primary human endothelial cells (HUVEC); actives raise or lower the signal. The method in brief: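 Human vascular endothelium from umbilical vein is exposed to test chemicals for 24 h. E-selectin levels are read by ELISA and compared with DMSO controls.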

Read-out in assay [3]: Interleukin-1 alpha (IL1a), IL1A (gene 3552)
Description: BSK_BE3C_IL1a: BioMAP Diversity Plus: BE3C Assay for Interleukin-1 alpha (IL1a) Biomarker Activity (AID 2283016). To be noted: primary human bronchial epithelial cells; actives raise or lower the signal. The method in brief: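 BE3C primary human bronchial epithelium; cpd 24 h; IL-1a by ELISA; bidirectional fit vs DMSO; parallel SRB (0.1% SRB, 10% TCA fix, 560 nm) for cytotoxicity.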

Read-out in assay [4]: Monocyte Chemoattractant Protein-1 (MCP1), CCL2 (gene 6347)
Description: BSK_3C_MCP1: BioMAP Diversity Plus: 3C Assay for Monocyte Chemoattractant Protein-1 (MCP1) Biomarker Activity (AID 2283017). As to conditions: primary human endothelial cells (HUVEC); actives raise or lower the signal. In a few lines: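 Endothelial cells from human umbilical vein are dosed with chemical, cultured 24 h, then assayed for MCP-1 by ELISA; both increases and decreases are modelled against DMSO controls.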

Read-out in assay [5]: Monocyte Chemoattractant Protein-1 (MCP1), CCL2 (gene 6347)
As to the kind of experiment: BSK_4H_MCP1: BioMAP Diversity Plus: 4H Assay for Monocyte Chemoattractant Protein-1 (MCP1) Biomarker Activity (AID 2283018). As to conditions: primary human endothelial cells (HUVEC); actives raise or lower the signal. In a few lines: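 ELISA read-out of MCP-1 from human vascular endothelial primary cells taken at 24 hours after compound exposure. Activity was fitted in both directions relative to DMSO, which served as negative control.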

Read-out in assay [6]: Human Leukocyte Antigen - DR isotype (HLADR), HLA-DRA (gene 3122)
As to the kind of experiment: BSK_3C_HLADR: BioMAP Diversity Plus: 3C Assay for Human Leukocyte Antigen - DR isotype (HLADR) Biomarker Activity (AID 2283019).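 On outcome: ELISA of cell-surface HLA-DR on HUVEC 24 h after dosing.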 To be noted: primary human endothelial cells (HUVEC); actives raise or lower the signal. The method in brief:
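Endothelial cells from human umbilical vein are treated with test chemical; after 24 h, HLA-DR levels are measured by ELISA. Data are fitted in both directions using DMSO as the baseline.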

Read-out in assay [7]: Interleukin-8 (IL8), CXCL8 (gene 3576)
As to the kind of experiment: BSK_3C_IL8: BioMAP Diversity Plus: 3C Assay for Interleukin-8 (IL8) Biomarker Activity (AID 2283020). As to conditions: primary human endothelial cells (HUVEC); actives raise or lower the signal. The method in brief: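 ELISA read-out of IL-8 from human umbilical vein endothelium, measured 24 h after chemical dosing. Activity is expressed relative to DMSO negative control, with both increases and decreases fitted.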

Read-out in assay [8]: Monokine induced gamma interferon (MIG), CXCL9 (gene 4283)
Description: BSK_3C_MIG: BioMAP Diversity Plus: 3C Assay for Monokine induced gamma interferon (MIG) Biomarker Activity (AID 2283021). As to conditions: primary human endothelial cells (HUVEC); actives raise or lower the signal. The method in brief: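 Read-out is ELISA detection of MIG on human umbilical vein endothelial cells, taken 24 h after dosing. Gain or loss of signal was scored relative to DMSO controls using bidirectional curve fitting.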

Assay [9] in a line: BSK_3C_SRB: Viability Assessment in the BioMAP Diversity Plus: 3C Assay (AID 2283023).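 Further: fitted both ways against DMSO so a hit may be signal rise or drop.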 As to conditions: primary human endothelial cells (HUVEC). The method in brief: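 Cells were dosed with chemical, cultured 24 h, fixed with 10% TCA, stained with 0.1% SRB and read at 560 nm. Human umbilical vein endothelium was used; DMSO served as negative control and baseline.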
Read-out in assay [10]: Matrix Metallopeptidase 1 (MMP1), MMP1 (gene 4312)
As to the kind of experiment: BSK_BE3C_MMP1: BioMAP Diversity Plus: BE3C Assay for Matrix Metallopeptidase 1 (MMP1) Biomarker Activity (AID 2283024). To be noted: primary human bronchial epithelial cells; actives raise or lower the signal. In a few lines: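 Human bronchial epithelial cells (BE3C system) exposed to compound for 24 h; MMP1 then quantified by ELISA. Activity was fitted in both directions relative to DMSO.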

The nature of assay [11]: BSK_3C_Vis: BioMAP Diversity Plus: 3C Assay for Morphology Visualization (AID 2283025).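 Further: fitted both ways so gain or loss versus DMSO counts.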 As to conditions: primary human endothelial cells (HUVEC). In a few lines:
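Chemicals were added to primary human umbilical vein endothelium, cells were incubated 24 h, and morphology was then visualized by light microscopy. Gain or loss of signal was fitted bidirectionally relative to DMSO.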

Read-out in assay [12]: Pselectin, SELP (gene 6403)
As to the kind of experiment: BSK_4H_Pselectin: BioMAP Diversity Plus: 4H Assay for Pselectin Biomarker Activity (AID 2283026). As to conditions: primary human endothelial cells (HUVEC); actives raise or lower the signal. In a few lines:
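ELISA read-out of P-selectin on human umbilical vein endothelium after 24 h of dosing. Values derive from bidirectional fitting relative to DMSO. Parallel SRB protein staining flagged overt cytotoxicity.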

The nature of assay [13]: BSK_4H_SRB: Viability Assessment in the BioMAP Diversity Plus: 4H Assay (AID 2283027).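 Further: cells exposed to compound for 24 h before staining.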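 On AC50: curves fitted both ways versus DMSO so AC50 may be loss or gain.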 As to conditions: primary human endothelial cells (HUVEC). The method in brief: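 Absorbance at 560 nm of SRB-stained total protein served as the viability read-out in confluent primary human umbilical vein endothelium 24 h after chemical treatment. Curves were fitted bidirectionally against DMSO as negative control.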

A short description of assay [14]: BSK_BE3C_SRB: Viability Assessment in the BioMAP Diversity Plus: BE3C Assay (AID 2283028). As to conditions: primary human bronchial epithelial cells. The method in brief: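 Overt cytotoxicity was assessed as total protein in confluent human primary bronchial epithelial cultures 24 h after chemical addition, using 0.1% sulforhodamine B staining read at 560 nm.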

Read-out in assay [15]: Thrombomodulin, THBD (gene 7056)
Description: BSK_3C_Thrombomodulin: BioMAP Diversity Plus: 3C Assay for Thrombomodulin Biomarker Activity (AID 2283029). To be noted: primary human endothelial cells (HUVEC); actives raise or lower the signal. In a few lines:
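Read-out is ELISA of thrombomodulin on human umbilical vein endothelium 24 h after chemical dosing. Gain or loss of signal is scored relative to DMSO. Overt cytotoxicity is checked in parallel cultures by sulforhodamine B staining.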

Read-out in assay [16]: Urokinase-type plasminogen activator receptor (uPAR), PLAUR (gene 5329)
Description: BSK_4H_uPAR: BioMAP Diversity Plus: 4H Assay for Urokinase-type plasminogen activator receptor (uPAR) Biomarker Activity (AID 2283030). As to conditions: primary human endothelial cells (HUVEC); actives raise or lower the signal. The method in brief:
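Chemicals are dosed onto human vascular endothelial primary cells (umbilical vein). After 24 h, uPAR is read by ELISA. Gain or loss of signal is fitted relative to DMSO.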

Read-out in assay [17]: Vascular endothelial growth factor receptor 2 (Homo sapiens) (UniProt P35968)
Description: BSK_4H_VEGFRII: BioMAP Diversity Plus: 4H Assay for Vascular endothelial growth factor receptor 2 (VEGFR2) Biomarker Activity (AID 2283031). To be noted: primary human endothelial cells (HUVEC); actives raise or lower the signal. The method in brief: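 VEGFRII levels on human vascular endothelial primary cells were determined by ELISA at 24 hours post-dosing, with gain- or loss-of-signal fitted against DMSO controls.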

Assay [18] addresses human Thyroid Receptor alpha (THRa1), THRA (gene 7067) (UniProt P10827). As to the kind of experiment: ATG_THRa1_TRANS: Attagene TRANS-FACTORIAL HepG2 Assay for human Thyroid Receptor alpha (THRa1) (AID 2283014; active means hit-call score of the fitted dose curve at least 0.9, where 1 is the maximum). In a few lines: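 First, HepG2 cells receive multiple GAL4-UAS reporter units and the chimeric receptor. They are then dosed for 24 h, after which RNA is reverse-transcribed, amplified, labelled, HpaI-cut and sized by capillary electrophoresis; gain relative to DMSO is scored.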

Assay [19] has as its target human Retinoid X Receptor beta (RXRb), RXRB (gene 6257) (UniProt P28702). As to the kind of experiment: ATG_RXRb_TRANS: Attagene TRANS-FACTORIAL HepG2 Assay for human Retinoid X Receptor beta (RXRb) (AID 2283013; active means hit-call score of the fitted dose curve at least 0.9, where 1 is the maximum). In a few lines:
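Transfect HepG2 with GAL4-UAS multi-reporter constructs (chimeric NR-Gal4, TRANS format); dose compound 24 h; isolate RNA, RT-PCR, FAM primer extension, HpaI digest; quantify by capillary electrophoresis; positive direction vs DMSO.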

Sequence of human Thyroid Receptor alpha (THRa1), THRA (gene 7067) (P10827 whole entry, looked up, the tested form may be a part): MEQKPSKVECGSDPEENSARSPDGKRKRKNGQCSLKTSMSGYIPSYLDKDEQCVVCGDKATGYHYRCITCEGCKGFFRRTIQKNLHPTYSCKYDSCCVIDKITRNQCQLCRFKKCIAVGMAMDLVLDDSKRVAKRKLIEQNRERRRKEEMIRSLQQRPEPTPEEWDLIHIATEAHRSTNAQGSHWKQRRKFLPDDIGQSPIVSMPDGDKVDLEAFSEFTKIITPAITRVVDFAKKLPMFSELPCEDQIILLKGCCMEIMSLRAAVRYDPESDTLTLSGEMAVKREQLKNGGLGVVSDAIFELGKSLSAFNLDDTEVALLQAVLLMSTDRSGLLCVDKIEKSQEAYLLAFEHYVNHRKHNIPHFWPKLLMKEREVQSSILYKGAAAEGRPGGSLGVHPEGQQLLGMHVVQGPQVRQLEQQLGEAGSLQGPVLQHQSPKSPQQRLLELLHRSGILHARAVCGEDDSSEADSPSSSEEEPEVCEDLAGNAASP
Sequence of E-selectin (Homo sapiens) (P16581 whole entry, looked up): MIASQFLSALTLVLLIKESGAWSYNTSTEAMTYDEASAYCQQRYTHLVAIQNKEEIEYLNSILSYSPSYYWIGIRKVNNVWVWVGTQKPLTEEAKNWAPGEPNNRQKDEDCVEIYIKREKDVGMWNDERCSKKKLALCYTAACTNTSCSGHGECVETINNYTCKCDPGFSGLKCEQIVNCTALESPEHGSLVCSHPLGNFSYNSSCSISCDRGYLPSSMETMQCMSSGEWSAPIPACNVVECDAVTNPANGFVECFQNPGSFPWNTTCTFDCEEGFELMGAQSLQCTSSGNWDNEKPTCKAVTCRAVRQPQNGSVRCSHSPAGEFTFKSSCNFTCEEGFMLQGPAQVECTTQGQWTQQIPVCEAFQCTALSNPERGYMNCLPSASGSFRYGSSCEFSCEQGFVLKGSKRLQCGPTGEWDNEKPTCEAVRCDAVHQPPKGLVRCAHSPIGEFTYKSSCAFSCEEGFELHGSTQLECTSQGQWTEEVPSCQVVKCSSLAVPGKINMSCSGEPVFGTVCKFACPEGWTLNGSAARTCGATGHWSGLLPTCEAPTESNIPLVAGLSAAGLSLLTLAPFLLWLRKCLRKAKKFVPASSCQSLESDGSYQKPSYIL
Sequence of human Vitamin D Receptor (VDR), VDR (gene 7421) (P11473 whole entry, looked up, the tested form may be a part): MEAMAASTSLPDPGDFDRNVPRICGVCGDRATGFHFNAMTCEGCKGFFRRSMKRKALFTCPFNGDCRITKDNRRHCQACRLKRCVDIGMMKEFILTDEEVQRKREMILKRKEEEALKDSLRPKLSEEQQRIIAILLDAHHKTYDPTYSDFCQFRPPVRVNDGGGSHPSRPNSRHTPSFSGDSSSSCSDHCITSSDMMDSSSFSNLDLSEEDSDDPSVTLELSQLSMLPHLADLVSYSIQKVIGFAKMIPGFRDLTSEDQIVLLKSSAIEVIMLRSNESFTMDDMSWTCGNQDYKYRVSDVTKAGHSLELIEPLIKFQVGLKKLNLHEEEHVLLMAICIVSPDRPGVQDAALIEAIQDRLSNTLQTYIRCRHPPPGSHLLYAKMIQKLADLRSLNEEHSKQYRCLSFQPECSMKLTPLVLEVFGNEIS
Sequence of human Retinoid X Receptor beta (RXRb), RXRB (gene 6257) (P28702 whole entry, looked up, the tested form may be a part): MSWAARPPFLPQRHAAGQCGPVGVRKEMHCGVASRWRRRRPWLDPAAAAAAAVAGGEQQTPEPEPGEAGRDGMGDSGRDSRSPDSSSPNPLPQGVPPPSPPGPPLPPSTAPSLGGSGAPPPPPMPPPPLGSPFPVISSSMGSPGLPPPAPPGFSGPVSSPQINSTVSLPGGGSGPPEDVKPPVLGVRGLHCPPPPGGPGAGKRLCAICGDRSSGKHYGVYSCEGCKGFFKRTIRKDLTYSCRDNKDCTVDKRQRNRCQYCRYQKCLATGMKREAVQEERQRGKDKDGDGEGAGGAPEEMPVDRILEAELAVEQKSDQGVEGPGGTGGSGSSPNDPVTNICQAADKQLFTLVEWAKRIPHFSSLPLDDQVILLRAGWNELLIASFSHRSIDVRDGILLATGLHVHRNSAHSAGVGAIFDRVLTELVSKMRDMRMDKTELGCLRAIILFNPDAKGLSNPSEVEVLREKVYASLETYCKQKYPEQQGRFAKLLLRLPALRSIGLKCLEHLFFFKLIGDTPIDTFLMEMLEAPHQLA

Take `O=[N+]([O-])c1cccc(Cl)c1`: the compound was classed as inactive in assay [1].

On to `C=C(C)C(=O)OCCOCCOCCOC(=O)C(=C)C`, for which the result in [2], in assay [3], in assay [4], in assay [5], in assay [6] and in assay [7] was inactive. Moreover, the result in assay [8], in assay [9], in assay [10], in [11], in [12] and in assay [13] was inactive. Besides, the outcome in assay [14], in assay [15], in assay [16] and in assay [17] was inactive.

Turning to `C=C(C#N)C(=O)OCC`, the result in assay [18] was inactive.

On to `CCCCC1(COC(=O)CCC(=O)O)C(=O)N(c2ccccc2)N(c2ccccc2)C1=O`, for which, in assay [1], the result was inactive.

`OCc1ccc(Cl)cc1Cl`: the compound was classed as inactive in [18].

Consider `O=C(c1ccccc1)C(O)c1ccccc1` (centres undefined), for which the call in [1] was inactive.

As to `NC1CCCCC1N` (centres undefined), the outcome in [1] was inactive.

For `CCOc1ccc(N=Nc2ccc(C=Cc3ccc(N=Nc4ccc(OCC)cc4)cc3S(=O)(=O)O)c(S(=O)(=O)O)c2)cc1`, the compound was called inactive in assay [18].

On to `CC(CN=Cc1ccccc1O)N=Cc1ccccc1O` (centres undefined), for which the compound was called inactive in [18], in [2], in [3], in assay [4], in assay [5] and in assay [6]. The outcome in assay [7], in assay [8], in [9], in [10], in [12] and in assay [13] was inactive. Moreover, the outcome in assay [14], in assay [15], in assay [16] and in assay [17] was inactive. Further, in assay [7], the AC50 (in general, the concentration at which the activity in the assay is half-maximal) was 0.16 µM (active).

On to `Cc1occc(=O)c1OC(=O)C(C)C`, for which the result in assay [18] was inactive.

`C=C(C)C(=O)OCC(CC)(COC(=O)C(=C)C)COC(=O)C(=C)C`: the AC50 was 26.3 µM (active) in [2], 19.7 µM (active) in assay [6] and 9.41 µM (active) in assay [13]. In addition, the outcome in [3], in [4], in assay [5], in assay [7], in [8] and in assay [9] was inactive. The result in assay [10], in [11], in [12], in [14], in [15] and in [16] was inactive. For the same compound, the result in assay [17] was inactive.

For `CCNCCO`, the compound was classed as inactive in assay [1].

As to `O=C(O)COCC(=O)O`, the compound was classed as inactive in assay [19] and in [1].

As for `C=C(C)C(=O)OCCOC1CC2CC1C1C=CCC21` (centres undefined), in assay [1], the call was inactive.

For the compound `Nc1ccn([C@H]2CS[C@@H](CO)O2)c(=O)n1`, the compound was called inactive in assay [18].

On to `Cc1cc(=O)oc2cc(N(C)C)ccc12`, for which the result in assay [18] and in assay [1] was inactive.

Consider `CCCC[P+](CCCC)(CCCC)CCCC`, for which, in [18], the result was inactive.

As to `[Cl][Au]([Cl])[Cl]`, the outcome in assay [1] was inactive.

As to `CCC1(c2ccccc2)C(=O)NCNC1=O`, the outcome in [1] was inactive.

On to `CC1(C)COCN1`, for which the result in [1] was inactive.

In the case of `NCC1CCCC(CN)C1` (centres undefined), the compound was classed as inactive in [18].

The values are drawn from PubChem BioAssay (EPA / NIEHS).
